Data as given in PubChem BioAssay (Tox21).
Unmarked numbers belong to inactive results. Results filed as inconclusive are left out. A call without a number means that no potency is given here. Calls of active or inactive are those of the source. Unless noted, the call rests on the fitted dose curve; in most records, active means well fitted curve in the direction sought with a large enough effect in the repeat runs; inconclusive means weak or mixed curves; inactive means no such curve, though single readings can be large; an effect the other way counts as inactive or inconclusive.

Experiments:
[1] = biological target: Thyrotropin receptor (Homo sapiens) (UniProt P16473); assay: qHTS assay to identify small molecule antagonists of the thyroid stimulating hormone receptor (TSHR) signaling pathway (AID 1259385; calls by dose curve; further: nearly all actives have a fitted effect of over 20% in size)
Method in brief: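 TSHR-HEK293 cells (800/well) plated 18 h, then compounds with Ro20-1724 and TSH at 1.5 ng/mL final, 30 min at room temperature. cAMP quantified by HTRF (cAMP-d2/anti-cAMP-cryptate, 1 h); 15 concentrations in triplicate.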

[2] = qHTS assay to identify small molecule agonists of the estrogen receptor alpha (ER-alpha) signaling pathway in the presence of an antagonist - cell viability counter screen (AID 1259386);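 further: series mostly up to about 92 µM; cells exposed to compounds for 22 h at 37 °C before the viability read; nearly all actives have a fitted effect of over 30% in size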
Method in brief: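 VM7Luc4E2, stripped-serum pre-culture 5 d; 24hr plating; +ICI-182,780 10.0nM final; cpds 15 conc, 22hr, 37C/5% CO2; CellTiter-Fluor added at 21hr, fluorescence 1hr later.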

[3] = biological target: Progesterone receptor (Homo sapiens) (UniProt P06401); assay: qHTS assay to identify small molecule agonists of the progesterone receptor (PR) signaling pathway (AID 1346784; calls by dose curve; further: nearly all actives have a fitted effect of over 30% in size)
Method in brief: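 Using charcoal-stripped serum (2%) to limit endogenous steroids, PR-UAS-bla HEK 293T cells received compounds for 16 hr at 37C after 6 hr plating; beta-lactamase FRET fluorescence was recorded following 2 hr substrate loading at room temperature.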

[4] = biological target: Progesterone receptor (Homo sapiens) (UniProt P06401); assay: qHTS assay to identify small molecule antagonists of the progesterone receptor (PR) signaling pathway (AID 1346795; active means well fitted inhibition curve with a large enough effect in the signal ratio in the repeat runs, not every such curve was filed as active; the % refers to the signal ratio)
Method in brief: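 Inhibition of R5020-induced (1 nM final) beta-lactamase reporter signal in PR-UAS-bla HEK293T cells was scored by FRET fluorescence after overnight (16 hr) compound treatment.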

[5] = qHTS assay to identify small molecule antagonists of the progesterone receptor (PR) signaling pathway - cell viability counter screen (AID 1346798); further: series mostly up to about 92 µM; nearly all actives have a fitted effect of over 50% in size
Method in brief: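 ATP content as viability readout: CellTiter-Glo luminescence, 30 min room temperature, in PR-UAS-bla HEK293T cells after 16 hr compound/R5020 treatment at 37C and 5% CO2.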

[6] = qHTS assay to identify small molecule agonists of the progesterone receptor (PR) signaling pathway - cell viability counter screen (AID 1346799; calls by dose curve; further: nearly all actives have a fitted effect of over 45% in size)
Method in brief: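 Cytotoxicity in PR-bla HEK293T cells: 16 h compound, 37C; CellTiter-Glo added post-FRET read; luminescence after 30 min RT.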

[7] = qHTS assay to identify small molecule antagonists of the TGF-beta/Smad signaling pathway - cell viability counter screen (AID 1346824); further: nearly all actives have a fitted effect of over 50% in size
Method in brief: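 SBE-bla HEK 293T cells, incubated overnight, then compound plus 0.25 ng/mL TGF-beta1 (stock added) for 5 hr at 37 C. Viability was read in the same wells by CellTiter-Glo luminescence after 30 min at room temperature.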

[8] = qHTS assay to identify small molecule agonists of the TGF-beta/Smad signaling pathway (AID 1346859; active means well fitted activation curve with a large enough effect in the signal ratio in the repeat runs, not every such curve was filed as active; the % refers to the signal ratio; further: series mostly up to about 77 µM)
Method in brief: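 Stable Smad binding element-beta-lactamase HEK 293T cells; 5 hr compound exposure at 37 C under 5% CO2; 2 hr room-temperature substrate step; fluorescence excited at 405 nm, collected at 460 nm and 530 nm.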

[9] = biological target: Thyrotropin-releasing hormone receptor (Homo sapiens) (UniProt P34981); assay: qHTS assay to identify small molecule antagonists of the thyrotropin-releasing hormone receptor (TRHR) signaling pathway (AID 1346877; active means well fitted inhibition curve with a large enough effect in the repeat runs, not every such curve was filed as active; further: series mostly up to about 51 µM)
Method in brief: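 Intracellular calcium fluorescence, read kinetically every second over 3 min, reports TRH-evoked signalling in HEK293 cells carrying TRHR. Test compounds were added 5 min ahead of a 1 nM TRH challenge.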

[10] = biological target: Thyrotropin-releasing hormone receptor (Homo sapiens) (UniProt P34981); assay: qHTS assay to identify small molecule agonists of the thyrotropin-releasing hormone receptor (TRHR) signaling pathway (AID 1346891; calls by dose curve;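 further: HEK293 cells expressing TRHR with calcium dye readout; series mostly up to about 58 µM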)
Method in brief: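 In 1536-format, 1500 TRHR-Hek293 cells per well grew 18 h, took up calcium dye for 2 h at 37 °C, received compound, and were read kinetically; 15-point titrations, triplicates.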

[11] = Human pregnane X receptor (PXR) small molecule agonists, qHTS cell viability counter screen (AID 1346977); further: nearly all actives have a fitted effect of over 50% in size
Method in brief: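 Readout is CellTiter-Fluor fluorescence from PXR-Luc HepG2 cells. Plated cells rested 5hr, then were treated with compounds for 24hr at 37C and 5% CO2, with reagent present during the last hour.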

[12] = Caspase-3/7 induction in HepG2 cells by small molecules, qHTS assay (AID 1346978); further: nearly all actives have a fitted effect of over 15% in size
Method in brief: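 Wild-type HepG2 cells, 2,000/well, settled 5 hr at 37 C and 5% CO2, then compound-treated for 17 hr; caspase-3/7 activity read by luminescent Caspase-Glo 3/7 after 30 min at room temperature.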

[13] = Caspase-3/7 induction in CHO-K1 cells by small molecules, qHTS cell viability counter screen (AID 1346979); further: nearly all actives have a fitted effect of over 35% in size
Method in brief: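 To flag cytotoxic compounds, treated CHO-K1 wild-type cells were given CellTiter-Fluor at 16hr and read fluorescently after 1hr at 37C; the caspase-3/7 luminescence was measured in these same wells.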

[14] = Caspase-3/7 induction in CHO-K1 cells by small molecules, qHTS assay (AID 1346980); further: nearly all actives have a fitted effect of over 15% in size
Method in brief: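 Wild-type CHO-K1 cells exposed to compounds for 17hr at 37 C, 5% CO2. Caspase-3/7 activity then measured by Caspase-Glo 3/7 luminescence after 30min at room temperature.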

[15] = Caspase-3/7 induction in HepG2 cells by small molecules, qHTS cell viability counter screen (AID 1346981); further: series mostly up to about 92 µM; nearly all actives have a fitted effect of over 30% in size
Method in brief: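 HepG2, WT, 2,000 cells/well; 5 hr pre-incubation 37 C/5% CO2; compound pin-transferred from DMSO; 16 hr exposure; CellTiter-Fluor, 1 hr; fluorescence read.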

[16] = qHTS assay to identify small molecule agonists of the TGF-beta/Smad signaling pathway - cell viability counter screen (AID 1346829); further: top concentration of the series differs between compounds; nearly all actives have a fitted effect of over 45% in size
Method in brief: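 Cytotoxicity counter screen: CellTiter-Glo luminescence (30 min, room temperature) measured in the SBE-bla HEK 293T reporter wells after 5 hr compound treatment at 37 C and the 2 hr substrate step.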

[17] = biological target: Nuclear receptor subfamily 1 group I member 2 (Homo sapiens) (UniProt O75469); assay: Human pregnane X receptor (PXR) small molecule agonists, qHTS assay (AID 1346982); further: nearly all actives have a fitted effect of over 35% in size; further: potency means the concentration at half of the fitted maximal effect
Method in brief: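 Luciferase signal from ONE-Glo (30 min, room temperature) measured activation of hPXR-driven CYP3A4 reporter expression in PXR-Luc HepG2 cells treated with compounds for 24 hr at 37 C.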

[18] = biological target: Nuclear receptor subfamily 1 group I member 2 (Rattus norvegicus) (UniProt Q9R1A7); assay: Rat pregnane X receptor (rPXR) activation by small molecules, qHTS assay (AID 1346983); details: rPXR luciferase reporter cells, One-Glo luminescence, 24 h; hits give high values; further: nearly all actives have a fitted effect of over 20% in size
Method in brief: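 Cell-based rPXR activation assay: rPXR cells, 2,000 per well, rested 5hr at 37 C, then exposed to compounds in DMSO for 24 hr at 37 C. Luciferase activity read by One-Glo luminescence after 30 min at room temperature.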

[19] = biological target: Nuclear receptor subfamily 1 group I member 2 (Homo sapiens) (UniProt O75469); assay: CYP3A4 induction through human pregnane X receptor (PXR) by small molecules, qHTS assay (AID 1346984); further: nearly all actives have a fitted effect of over 40% in size
Method in brief: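 Luminescence readout: luciferase signal after One-Glo (30 min, room temperature), following 3 h at 37C with 3uM final Luciferin-IPA P450 substrate. Cells were DPX-2 (HepG2, PXR/CYP3A4-luc co-transfected) dosed for 24 h.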

[20] = biological target: Nuclear receptor subfamily 1 group I member 2 (Homo sapiens) (UniProt O75469); assay: Human pregnane X receptor (PXR) activation by small molecules, qHTS assay (AID 1346985); further: nearly all actives have a fitted effect of over 40% in size
Method in brief: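 DPX-2 cells (HepG2 co-transfected with a PXR response element and a CYP3A4-promoter luciferase construct) were seeded at 2,000 per well, rested 5 hr at 37C, then exposed to DMSO-dissolved compounds for 24 hr. Activation was read as luciferase luminescence.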

Chain of Nuclear receptor subfamily 1 group I member 2 (Homo sapiens) (O75469 whole entry, looked up): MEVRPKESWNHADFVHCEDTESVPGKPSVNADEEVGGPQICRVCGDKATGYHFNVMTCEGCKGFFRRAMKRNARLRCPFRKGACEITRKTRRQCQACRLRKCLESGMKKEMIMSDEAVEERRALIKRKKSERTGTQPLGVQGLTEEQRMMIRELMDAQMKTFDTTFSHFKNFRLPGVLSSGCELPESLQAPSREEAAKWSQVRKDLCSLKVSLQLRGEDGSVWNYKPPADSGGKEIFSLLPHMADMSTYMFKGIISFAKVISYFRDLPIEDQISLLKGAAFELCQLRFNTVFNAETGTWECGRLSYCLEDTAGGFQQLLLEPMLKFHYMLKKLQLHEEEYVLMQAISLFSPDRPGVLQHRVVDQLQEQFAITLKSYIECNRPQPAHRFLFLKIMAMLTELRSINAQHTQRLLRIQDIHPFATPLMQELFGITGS
Chain of Thyrotropin-releasing hormone receptor (Homo sapiens) (P34981 whole entry, looked up): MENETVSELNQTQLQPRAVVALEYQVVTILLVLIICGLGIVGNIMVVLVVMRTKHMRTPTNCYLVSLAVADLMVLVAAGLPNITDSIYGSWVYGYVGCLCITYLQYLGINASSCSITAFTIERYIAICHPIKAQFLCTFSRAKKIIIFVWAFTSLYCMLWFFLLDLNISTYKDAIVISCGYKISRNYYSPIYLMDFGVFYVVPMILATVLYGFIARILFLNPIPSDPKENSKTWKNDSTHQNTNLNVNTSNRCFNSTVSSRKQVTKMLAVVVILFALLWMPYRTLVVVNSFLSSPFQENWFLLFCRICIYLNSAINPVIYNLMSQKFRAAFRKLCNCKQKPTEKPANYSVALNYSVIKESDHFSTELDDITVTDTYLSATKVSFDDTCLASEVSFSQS
Chain of Progesterone receptor (Homo sapiens) (P06401 whole entry, looked up): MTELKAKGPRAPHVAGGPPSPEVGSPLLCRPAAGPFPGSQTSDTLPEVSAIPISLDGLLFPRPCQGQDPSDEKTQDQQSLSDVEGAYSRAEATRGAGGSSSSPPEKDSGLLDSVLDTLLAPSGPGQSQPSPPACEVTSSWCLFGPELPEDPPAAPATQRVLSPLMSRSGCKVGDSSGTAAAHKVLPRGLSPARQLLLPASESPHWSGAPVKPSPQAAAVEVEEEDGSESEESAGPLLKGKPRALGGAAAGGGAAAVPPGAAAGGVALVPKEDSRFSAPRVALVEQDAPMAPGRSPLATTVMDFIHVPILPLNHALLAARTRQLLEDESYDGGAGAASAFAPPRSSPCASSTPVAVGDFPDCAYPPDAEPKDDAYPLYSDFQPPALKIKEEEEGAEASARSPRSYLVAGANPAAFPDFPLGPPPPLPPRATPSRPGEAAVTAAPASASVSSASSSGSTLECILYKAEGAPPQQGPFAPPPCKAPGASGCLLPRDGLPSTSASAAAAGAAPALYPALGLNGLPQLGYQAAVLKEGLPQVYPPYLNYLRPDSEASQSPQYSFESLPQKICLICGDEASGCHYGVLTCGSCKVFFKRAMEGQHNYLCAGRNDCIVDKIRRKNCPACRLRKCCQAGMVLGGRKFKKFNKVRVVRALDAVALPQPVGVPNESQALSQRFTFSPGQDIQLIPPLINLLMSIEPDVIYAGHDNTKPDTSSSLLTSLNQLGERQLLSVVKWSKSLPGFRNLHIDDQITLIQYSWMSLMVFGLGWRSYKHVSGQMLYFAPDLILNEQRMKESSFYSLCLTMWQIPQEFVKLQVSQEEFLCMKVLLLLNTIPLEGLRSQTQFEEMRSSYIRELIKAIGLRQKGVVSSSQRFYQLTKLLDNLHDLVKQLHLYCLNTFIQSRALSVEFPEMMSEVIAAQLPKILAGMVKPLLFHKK
Chain of Thyrotropin receptor (Homo sapiens) (P16473 whole entry, looked up): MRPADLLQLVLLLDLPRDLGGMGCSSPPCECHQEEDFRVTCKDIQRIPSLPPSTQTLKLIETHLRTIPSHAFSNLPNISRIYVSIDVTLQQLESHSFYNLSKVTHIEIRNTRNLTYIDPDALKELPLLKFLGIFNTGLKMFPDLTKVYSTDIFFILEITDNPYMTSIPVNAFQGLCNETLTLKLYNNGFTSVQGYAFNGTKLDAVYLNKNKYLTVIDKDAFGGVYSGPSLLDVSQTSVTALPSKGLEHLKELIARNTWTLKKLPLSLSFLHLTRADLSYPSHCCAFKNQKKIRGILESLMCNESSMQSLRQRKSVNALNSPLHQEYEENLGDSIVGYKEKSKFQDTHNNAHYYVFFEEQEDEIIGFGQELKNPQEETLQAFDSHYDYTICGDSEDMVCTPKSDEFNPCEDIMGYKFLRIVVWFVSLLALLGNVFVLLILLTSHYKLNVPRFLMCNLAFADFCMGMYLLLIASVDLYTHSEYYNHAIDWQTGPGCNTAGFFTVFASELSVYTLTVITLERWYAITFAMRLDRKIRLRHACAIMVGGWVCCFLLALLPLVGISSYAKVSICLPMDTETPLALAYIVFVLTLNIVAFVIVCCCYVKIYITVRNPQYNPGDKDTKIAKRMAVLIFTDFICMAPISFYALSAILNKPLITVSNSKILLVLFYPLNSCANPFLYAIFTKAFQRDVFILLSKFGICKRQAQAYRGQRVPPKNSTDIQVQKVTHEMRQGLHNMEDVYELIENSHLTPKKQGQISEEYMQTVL
Chain of Nuclear receptor subfamily 1 group I member 2 (Rattus norvegicus) (Q9R1A7 whole entry, looked up): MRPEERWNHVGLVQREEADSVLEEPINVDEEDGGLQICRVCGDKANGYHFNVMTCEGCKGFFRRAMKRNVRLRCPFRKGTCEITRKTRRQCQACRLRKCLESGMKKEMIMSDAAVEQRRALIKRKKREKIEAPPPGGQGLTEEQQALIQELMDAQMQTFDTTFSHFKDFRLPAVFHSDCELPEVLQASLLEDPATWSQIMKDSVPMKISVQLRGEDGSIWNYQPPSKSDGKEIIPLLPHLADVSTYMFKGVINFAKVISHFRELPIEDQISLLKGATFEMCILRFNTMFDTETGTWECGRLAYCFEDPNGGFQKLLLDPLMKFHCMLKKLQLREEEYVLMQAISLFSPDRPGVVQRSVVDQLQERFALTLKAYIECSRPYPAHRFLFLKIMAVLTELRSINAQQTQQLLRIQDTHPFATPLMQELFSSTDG

SMILES | outcome [1] | Potency [2] | Potency [3] | Potency [4] | Potency [5] | Potency [6] | outcome [7] | outcome [8] | Potency [9] | outcome [10] | Potency [11] | outcome [12] | Potency [13] | outcome [14] | Potency [15] | Potency [16] | Potency [17] | max activation [18] | Potency [19] | Potency [20]
CCCOC(=O)c1cncn1C(C)c1ccccc1 (centres undefined) | inactive | inactive | inactive | inactive | inactive | inactive | inactive | inactive | inactive | inactive | inactive | inactive | inactive | inactive | inactive | – | – | – | – | –
CCCC(C)(COC(N)=O)COC(N)=O | inactive | inactive | inactive | inactive | inactive | inactive | inactive | inactive | – | – | inactive | inactive | inactive | inactive | inactive | inactive | 51.5 µM (active) | -1.03% | inactive | inactive
C/C(=N\NC(=O)Nc1cc(F)cc(F)c1)c1ncccc1C(=O)O | inactive | inactive | inactive | inactive | inactive | – | inactive | inactive | inactive | inactive | inactive | inactive | inactive | inactive | inactive | inactive | inactive | – | – | –
O=P(O)(O)CN(CP(=O)(O)O)CP(=O)(O)O | inactive | inactive | inactive | inactive | inactive | inactive | inactive | inactive | – | – | inactive | inactive | inactive | inactive | inactive | inactive | inactive | – | – | –
